Compound activity from PubChem BioAssay.
NOMO-1 viab: STK33 inhibitor candidate reducing NOMO-1 cell viability | NOMO-1 AML viability, CellTiter-Glo luminescence, 72 h | inhibition, % (test concentration not listed) | 37,000 tested, 7.5% active | AID 2330; in the data active = inhibition above about 80%; inconclusive = no clear call, values can overlap the other calls
STK33 kin inh: blocks human STK33 kinase activity | ADP-Glo luminescence, MBP substrate | inhibition, % at 12.5 µM | 27,000 tested, 0.44% active; in the data active = inhibition above about 20%; inconclusive = no clear call, values can overlap the other calls
Target sequence (Q9BYT3 whole entry, looked up): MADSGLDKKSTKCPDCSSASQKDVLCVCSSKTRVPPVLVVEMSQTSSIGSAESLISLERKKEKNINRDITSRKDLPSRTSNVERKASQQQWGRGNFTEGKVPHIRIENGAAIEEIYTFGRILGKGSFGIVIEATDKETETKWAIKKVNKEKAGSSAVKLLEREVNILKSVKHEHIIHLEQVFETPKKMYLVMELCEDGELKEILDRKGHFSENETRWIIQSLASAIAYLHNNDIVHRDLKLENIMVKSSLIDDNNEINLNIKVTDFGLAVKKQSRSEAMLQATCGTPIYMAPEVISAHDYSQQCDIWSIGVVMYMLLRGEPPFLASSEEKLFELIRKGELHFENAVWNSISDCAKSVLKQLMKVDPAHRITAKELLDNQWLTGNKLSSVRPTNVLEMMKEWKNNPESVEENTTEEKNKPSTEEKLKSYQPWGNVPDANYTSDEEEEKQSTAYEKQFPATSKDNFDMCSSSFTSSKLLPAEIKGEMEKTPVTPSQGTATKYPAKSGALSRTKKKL
PD-1 reversal: reversal of PD-1 mediated T-cell inhibition | primary human CD4 T cells, PD-L1 beads, CellTiter-Glo 96 h | activation, % (test concentration not listed) | 29,000 tested, under 10 active | AID 2316; call rule not given here;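 also: 0% = median vehicle wells and 100% = positive control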
Active calls of the source: *; u = inconclusive; x = no result given. The entries come from a sample that favours hits as a whole.

SMILES | NOMO-1 viab | STK33 kin inh | PD-1 reversal
Cc1ccc(OCC(=O)NC(=S)Nc2cc(C(=O)O)ccc2C)cc1 | 4.7 | -2.5 | 1.0
COC(=O)c1c[nH]c(=S)n1C | 12.7 | x | 0.1
C[C@@H]1CN([C@@H](C)CO)C(=O)c2cccc(NC(=O)Nc3ccc(C(F)(F)F)cc3)c2O[C@@H]1CN(C)Cc1ccc(Oc2ccccc2)cc1 | 94.9* | x | -10.7
O=C(O)c1ccc(Oc2ccccc2)cc1 | -9.5 | -3.3 | 1.9
Cc1ccc(-c2nc3ccccc3s2)cc1NC(=O)COc1ccccc1C | 30.1 | 5.2 | 0.0
C[C@H](CO)N1C[C@H](C)[C@@H](CN(C)CC2CCCCC2)Oc2c(NC(=O)c3nc4ccccc4s3)cccc2C1=O | 108.0* | x | -6.6
C[C@H]1CN([C@@H](C)CO)C(=O)Cc2cc(NC(=O)Nc3ccc(C(F)(F)F)cc3)ccc2O[C@@H]1CN(C)CC1CCCCC1 | 125.4* | -4.4 | 0.7
O=C(CN1CCCc2ccccc21)Nc1ccc(Cl)c(Cl)c1 | 39.0 | x | -0.1
Cc1ccc(S(=O)(=O)Nc2ccc3c(c2)CC(=O)N([C@H](C)CO)C[C@H](C)[C@H](CN(C)CC2CCCCC2)O3)cc1 | 98.6* | 0.8 | -1.7
C[C@@H]1CN([C@H](C)CO)C(=O)c2cccc(NC(=O)NC3CCCCC3)c2O[C@H]1CN(C)Cc1ccc(Oc2ccccc2)cc1 | 114.2* | x | -4.3
COc1ccc(C(C)(C)C)cc1NC(=S)Nc1ccc(S(=O)(=O)Nc2ncccn2)cc1 | 7.8 | -1.3 | -3.6
COC(=O)c1ccc(C)c(NC(=O)CN(c2ccc(Cl)c(Cl)c2)S(C)(=O)=O)c1 | 107.6* | 2.1 | -1.8
C[C@H](CO)N1C[C@H](C)[C@@H](CN(C)Cc2ccc3c(c2)OCO3)Oc2c(NC(=O)Nc3ccc(C(F)(F)F)cc3)cccc2C1=O | 103.8* | x | x
C[C@@H]1CN([C@H](C)CO)C(=O)c2cccc(NC(=O)NC3CCCCC3)c2O[C@H]1CN(C)Cc1ccccc1 | 114.6* | x | -6.0
COC(=O)C1=CN(C(CC(C)C)C(=O)OC)C=C(C(=O)OC)C1c1ccc(Br)cc1 (centres undefined) | 50.5 | x | -1.8
CC(NS(=O)(=O)c1ccc(Cl)cc1)C(=O)Nc1ccc(Oc2ccccc2)cc1 (centres undefined) | 37.1 | 1.5 | -0.4
C[C@H]1CN([C@@H](C)CO)C(=O)Cc2cc(NS(=O)(=O)c3ccc(Cl)cc3)ccc2O[C@H]1CN(C)CC1CCCCC1 | 135.3* | -2.8 | -11.7
C[C@H](CO)N1C[C@H](C)[C@H](CN(C)CC2CC2)Oc2ccc(NS(=O)(=O)c3ccc(Cl)cc3)cc2CC1=O | 35.2 | x | 1.9
CCc1cc(-c2[nH]ncc2-c2nc(C)cs2)c(O)cc1OC(C)C(=O)NN (centres undefined) | 21.4 | x | 0.1
CC(CNC1CCCCC1)OC(=O)c1ccccc1 (centres undefined) | 21.7 | -8.8 | x
O=S(=O)(c1cccc2cccnc12)N1CCN(Cc2cccc(OCCO)c2)CC1 | x | -0.7 | x
C[C@@H]1CN([C@H](C)CO)C(=O)Cc2cc(NC(=O)Nc3ccc(C(F)(F)F)cc3)ccc2O[C@@H]1CN(C)C(=O)NC1CCCCC1 | 112.3* | 0.1 | -1.9
O=C(CC(C(=O)O)N1CCCCC1)Nc1cccc2ccccc12 (centres undefined) | x | -0.9 | x
O=C(OCCn1ncc2ccccc2c1=O)c1cccs1 | 33.6 | x | -0.6
O=C(CSc1nnnn1-c1cccc(C(=O)O)c1)Nc1ccccc1F | -16.2 | -6.1 | 1.0
SMILES | NOMO-1 viab | STK33 kin inh | PD-1 reversal
C[C@@H]1CN([C@H](C)CO)C(=O)c2cc(N(C)C)ccc2O[C@@H]1CN(C)Cc1ccc(C(=O)Nc2ccccc2N)cc1 | 109.7* | x | -4.6
CC(=O)[C@@]1(O)CCC2C3CCC4=CC(=O)CC[C@]4(C)C3CC[C@@]21C (some centres undefined) | 34.1 | 3.8 | x
Cc1ccc(C(C)C)c(OCC(=O)Nc2ccccc2C#N)c1 | 17.0 | -1.8 | -3.7
C[C@@H]1CN([C@H](C)CO)C(=O)c2cccc(NC(=O)Nc3ccc(C(F)(F)F)cc3)c2O[C@@H]1CN(C)C(=O)NC1CCCCC1 | 117.1* | x | -6.3
CC(Oc1ccc(Cl)cc1Cl)C(=O)Nc1cc(C(F)(F)F)ccc1N1CCOCC1 (centres undefined) | 58.6 | 3.1 | x
C[C@H](CO)N1C[C@H](C)[C@H](CN(C)Cc2ccc(C(=O)Nc3ccccc3N)cc2)Oc2c(NC(=O)Nc3ccc4c(c3)OCO4)cccc2C1=O | u | x | -1.8
CSC(SC)=C(C#N)C(=O)c1cccc(C(F)(F)F)c1 | 122.7* | x | -2.3
COc1cccc(NC(=O)COc2ccccc2C(=O)Nc2c(C)cccc2C)c1 | 32.3 | -0.9 | x
COc1cc([C@H]2OC[C@H]3[C@@H]2CO[C@@H]3c2ccc(OC)c(OC)c2)ccc1O | 20.6 | -3.4 | 0.3
C[C@H]1CN([C@@H](C)CO)C(=O)Cc2cc(NC(=O)Nc3ccc(C(F)(F)F)cc3)ccc2O[C@@H]1CN(C)Cc1ccncc1 | 20.1 | -1.2 | x
C[C@H]1CN([C@@H](C)CO)C(=O)Cc2cc(NC(=O)Nc3ccc4c(c3)OCO4)ccc2O[C@H]1CN(C)S(=O)(=O)c1ccccc1 | 128.1* | x | x
CC(=O)OC1C(C)OC(OC2C(CO)OC(OC(=O)[C@]34CCC(C)(C)CC3C3=CCC5[C@@]6(C)CC[C@H](OC7OC(CO)C(OC8OC(CO)C(OC9OCC(O)C(O)C9O)C(O)C8O)C(O)C7O)[C@@](C)(CO)C6CC[C@@]5(C)[C@]3(C)CC4)C(OC3OC(C)C(O)C(O)C3O)C2O)C(O)C1O (some centres undefined) | x | -2.2 | x
O=C1NCC2(CCN(CCc3ccccc3)CC2)O1 | -10.3 | -0.3 | x
CC(=O)N[C@H]1[C@H](O[C@H]2CC[C@@]3(C)C(CC[C@]4(C)C3CC=C3[C@@H]5CC(C)(C)CC[C@]5(C(=O)O)CC[C@]34C)C2(C)C)O[C@H](CO[C@@H]2OC[C@H](O)[C@H](O)[C@H]2O[C@@H]2OC[C@H](O)[C@H](O)[C@H]2O)[C@@H](O)[C@@H]1O (some centres undefined) | 120.3* | -2.7 | -13.3
N#Cc1c(NC(=O)CCn2cnc3ccccc3c2=O)sc2c1CCC2 | 7.5 | 0.1 | x
Cc1sc2ncnc(SCC(=O)Nc3ccccc3Cl)c2c1C | -9.2 | 7.9 | 0.9
COc1cccc(C(=O)COc2cccc(NC(=O)c3cccc([N+](=O)[O-])c3)c2)c1 | u | 0.6 | -1.5
CC(C)N(Cc1nc(-c2ccccc2Cl)no1)C(=O)c1ccccc1-c1ccccc1 | 35.7 | 1.3 | x
C[C@H]1CN([C@@H](C)CO)C(=O)c2cc(NS(C)(=O)=O)ccc2O[C@H]1CN(C)Cc1ccc(C(=O)Nc2ccccc2N)cc1 | 30.0 | x | -0.5
C[C@H]1CN([C@@H](C)CO)C(=O)c2cccc(NC(=O)Nc3ccc(C(F)(F)F)cc3)c2O[C@H]1CN(C)S(=O)(=O)c1cccs1 | 90.5* | x | -3.5
CC[n+]1ccc(C)c2cc(C(F)(F)F)ccc21 | 19.8 | x | 1.2
COc1ccc(NC(=O)N(C)C[C@H]2Oc3ccc(NC(=O)Nc4ccc(C(F)(F)F)cc4)cc3CC(=O)N([C@@H](C)CO)C[C@H]2C)cc1 | 124.4* | 1.7 | x
CC(C)(C)NC(=O)[C@H]1C[C@H]2CCCC[C@H]2CN1C(=O)C12CC3CC(CC(C3)C1)C2 | 17.1 | 0.0 | 5.8
COc1ccc(C(=O)CC2(O)C(=O)N(Cc3ccc(C)cc3)c3ccc(Cl)cc32)cc1[N+](=O)[O-] (centres undefined) | 124.0* | 4.8 | -12.9
C[C@H]1CN([C@@H](C)CO)C(=O)c2cccc(NC(=O)Nc3ccc(C(F)(F)F)cc3)c2O[C@H]1CN(C)Cc1ccc(Oc2ccccc2)cc1 | 75.3 | x | x
